Results on seven molecules are retold here after PubChem BioAssay (NCATS).

Assay [1] concerns the target Ubiquitin carboxyl-terminal hydrolase 1 (Homo sapiens) (UniProt O94782). The assay can be described thus: Inhibitors of USP1/UAF1: Pilot qHTS (AID 504865; active means well fitted inhibition curve with a large enough effect;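 further: rhodamine fluorescence freed from ubiquitin-rhodamine substrate followed over time; top concentration of the series differs between compounds; nearly all actives have a fitted effect of over 35% in size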). Conditions: purified USP1/UAF1, Ub-rhodamine cleavage fluorescence; series mostly up to 114 µM. In outline: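 USP1/UAF1 complex at 1 nM preincubated 15 min at room temperature with compound, then Ub-Rho substrate added at 150 nM final. Fluorescence (480/540 nm) read kinetically in 50 mM HEPES pH 7.8, 0.5 mM EDTA, 1 mM TCEP, 0.1 mg/ml BSA, 0.01% Tween-20.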
Background: qHTS replaces the single test concentration by a dilution series.

Assay [2] addresses Bile acid receptor (Homo sapiens) (UniProt Q96RI1). The assay can be described thus: qHTS assay for small molecule antagonists of farnesoid X receptor signaling (AID 588526). The conditions noted are these: HEK293T FXR-UAS-bla, beta-lactamase ratio, antagonist mode; series mostly up to 76.7 µM. Summed up:
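Antagonist mode: titrated compounds tested against chenodeoxycholic acid stimulation (normalized to 50 uM CDCA and DMSO) in GeneBLAzer HEK293T cells for 16 h. Beta-lactamase read by CCF4 fluorescence; IC50 from Hill fits.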

The target of assay [3] is Glucocorticoid receptor (Homo sapiens) (UniProt P04150). The assay is described as follows: qHTS assay for small molecule agonists of glucocorticoid receptor signaling (AID 588532; active means well fitted curve in the direction sought with a large enough effect in the signal ratio, with a control signal flat; the % refers to the signal ratio). The conditions noted are these: HeLa MMTV-bla, beta-lactamase ratio, agonist, 18 h; active compounds read high; percent of dexamethasone control, DMSO zero. In outline: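 MMTV-bla HeLa beta-lactamase reporter cells in 1% charcoal/dextran FBS medium, compounds up to 92 uM for 18 h at 37 C, CCF4 readout; normalized to 0.1 uM dexamethasone (100%), EC50 and efficacy from Hill fits.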
Glucocorticoid receptor (Homo sapiens), sequence (P04150 whole entry, looked up): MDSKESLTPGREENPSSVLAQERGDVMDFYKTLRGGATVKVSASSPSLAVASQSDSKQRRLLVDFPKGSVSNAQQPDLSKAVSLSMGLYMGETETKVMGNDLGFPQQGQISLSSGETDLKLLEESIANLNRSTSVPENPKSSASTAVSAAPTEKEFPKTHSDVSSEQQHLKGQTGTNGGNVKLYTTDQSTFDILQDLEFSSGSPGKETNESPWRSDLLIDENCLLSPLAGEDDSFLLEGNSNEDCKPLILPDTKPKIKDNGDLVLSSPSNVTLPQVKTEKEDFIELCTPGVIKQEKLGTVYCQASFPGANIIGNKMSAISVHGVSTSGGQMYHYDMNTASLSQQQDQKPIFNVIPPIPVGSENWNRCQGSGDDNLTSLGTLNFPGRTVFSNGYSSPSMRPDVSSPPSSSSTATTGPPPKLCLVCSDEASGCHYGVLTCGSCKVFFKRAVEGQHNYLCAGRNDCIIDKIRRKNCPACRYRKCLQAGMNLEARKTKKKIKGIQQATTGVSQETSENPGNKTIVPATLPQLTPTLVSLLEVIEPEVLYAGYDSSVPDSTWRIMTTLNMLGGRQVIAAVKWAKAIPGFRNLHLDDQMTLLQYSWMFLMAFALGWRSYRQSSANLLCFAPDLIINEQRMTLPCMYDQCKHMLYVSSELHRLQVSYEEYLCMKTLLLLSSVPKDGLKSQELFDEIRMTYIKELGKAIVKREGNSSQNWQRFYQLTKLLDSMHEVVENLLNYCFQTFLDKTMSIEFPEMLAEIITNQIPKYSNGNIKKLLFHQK

The target is the same in assay [4]. The assay is described as follows: qHTS assay for small molecule antagonists of glucocorticoid receptor signaling (AID 588533; active means well fitted inhibition curve with a large enough effect in the signal ratio, with a control signal flat, not every such curve was filed as active; the % refers to the signal ratio;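 further: cells stimulated with 2 nM dexamethasone as agonist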). The conditions noted are these: HeLa MMTV-bla, GRE beta-lactamase ratio, antagonist mode, 18 h; series mostly up to 76.8 µM. In outline: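 Antagonist-mode qHTS: compound titrations added to GRE-bla HeLa cells, then dexamethasone 2 nM final; 18 h, 37 C. CCF4 FRET fluorescence normalized to dexamethasone and DMSO; IC50 from Hill fit.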

The target in assay [5] is Estrogen receptor (Homo sapiens) (UniProt P03372). The assay is described as follows: qHTS assay for small molecule agonists of estrogen receptor alpha signaling (AID 588514). Further: nearly all actives have a fitted effect of over 70% in size. Conditions: ER-alpha-UAS-bla HEK293, beta-lactamase ratio, 18 h, percent of full estradiol response, vehicle zero; series mostly up to 76.8 µM. Summed up: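 Efficacy is expressed against 20 nM 17-beta-estradiol (100%) and DMSO basal (0%); EC50 from Hill equation. Assay: beta-lactamase reporter in ER-alpha-UAS-bla HEK 293 cells, 18 h compound incubation, CCF4 detection.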
Estrogen receptor (Homo sapiens), sequence (P03372 whole entry, looked up): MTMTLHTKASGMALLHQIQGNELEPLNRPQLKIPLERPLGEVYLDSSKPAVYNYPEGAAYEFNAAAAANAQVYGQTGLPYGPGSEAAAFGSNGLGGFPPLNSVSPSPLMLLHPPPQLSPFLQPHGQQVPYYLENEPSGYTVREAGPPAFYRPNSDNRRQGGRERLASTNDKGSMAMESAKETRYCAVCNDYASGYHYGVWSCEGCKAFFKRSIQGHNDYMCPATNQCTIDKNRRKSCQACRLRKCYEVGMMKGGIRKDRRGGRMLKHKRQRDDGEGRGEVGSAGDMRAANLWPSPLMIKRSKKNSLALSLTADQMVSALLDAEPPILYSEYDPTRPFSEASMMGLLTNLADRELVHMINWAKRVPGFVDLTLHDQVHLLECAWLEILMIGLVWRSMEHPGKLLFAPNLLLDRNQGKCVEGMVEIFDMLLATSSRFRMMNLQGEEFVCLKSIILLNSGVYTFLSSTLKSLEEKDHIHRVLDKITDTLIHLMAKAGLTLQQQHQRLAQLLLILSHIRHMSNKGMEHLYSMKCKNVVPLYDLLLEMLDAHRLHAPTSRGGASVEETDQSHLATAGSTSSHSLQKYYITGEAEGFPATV

Assay [6] concerns the target DNA dC->dU-editing enzyme APOBEC-3G (Homo sapiens) (UniProt Q9HC16). The assay is described as follows: qHTS for inhibitors of Vif-A3G interactions: Validation (AID 588379; active means well fitted inhibition curve with a large enough effect). Conditions: Vif-A3G protein interaction assay; series mostly up to 46.1 µM. Summed up: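 Yellow fluorescence (Ex 488, Em 500-530) of Vif-coexpressing HeLa A3G-eYFP cells, scanned by Acumen cytometer, reports blocked A3G degradation. Cells plated at 700/well overnight at 37 deg C before compound addition, then a further overnight compound incubation at 37 deg C.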

Values joined by “and” are separate entries in the source; they are usually repeats but may differ in a detail not shown here. Equal values may be shown once. Unmarked numbers belong to inactive results. Records with an inconclusive call do not appear. Entries that show only a call come without a potency. Active and inactive are the calls of the source. Unless noted, the call rests on the fitted dose curve.

Ubiquitin carboxyl-terminal hydrolase 1 (Homo sapiens), sequence (O94782 whole entry, looked up): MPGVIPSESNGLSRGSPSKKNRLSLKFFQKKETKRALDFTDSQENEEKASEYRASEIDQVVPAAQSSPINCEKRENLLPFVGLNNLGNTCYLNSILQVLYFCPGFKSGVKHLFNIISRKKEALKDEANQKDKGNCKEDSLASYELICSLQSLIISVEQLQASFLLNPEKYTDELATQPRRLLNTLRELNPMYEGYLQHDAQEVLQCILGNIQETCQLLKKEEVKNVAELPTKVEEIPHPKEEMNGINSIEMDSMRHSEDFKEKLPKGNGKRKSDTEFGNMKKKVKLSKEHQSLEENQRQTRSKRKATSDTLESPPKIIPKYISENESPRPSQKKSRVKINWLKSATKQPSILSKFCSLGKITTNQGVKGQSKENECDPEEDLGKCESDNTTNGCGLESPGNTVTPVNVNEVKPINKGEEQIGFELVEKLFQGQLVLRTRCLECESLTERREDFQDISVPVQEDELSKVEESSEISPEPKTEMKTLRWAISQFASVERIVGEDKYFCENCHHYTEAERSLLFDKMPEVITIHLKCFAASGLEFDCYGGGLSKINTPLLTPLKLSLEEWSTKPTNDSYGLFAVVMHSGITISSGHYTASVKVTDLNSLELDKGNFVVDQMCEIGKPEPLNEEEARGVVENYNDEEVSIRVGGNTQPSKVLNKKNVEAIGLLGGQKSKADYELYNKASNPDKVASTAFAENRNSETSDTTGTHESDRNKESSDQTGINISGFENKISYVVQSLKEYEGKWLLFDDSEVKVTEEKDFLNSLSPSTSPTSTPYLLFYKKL
Bile acid receptor (Homo sapiens), sequence (Q96RI1 whole entry, looked up): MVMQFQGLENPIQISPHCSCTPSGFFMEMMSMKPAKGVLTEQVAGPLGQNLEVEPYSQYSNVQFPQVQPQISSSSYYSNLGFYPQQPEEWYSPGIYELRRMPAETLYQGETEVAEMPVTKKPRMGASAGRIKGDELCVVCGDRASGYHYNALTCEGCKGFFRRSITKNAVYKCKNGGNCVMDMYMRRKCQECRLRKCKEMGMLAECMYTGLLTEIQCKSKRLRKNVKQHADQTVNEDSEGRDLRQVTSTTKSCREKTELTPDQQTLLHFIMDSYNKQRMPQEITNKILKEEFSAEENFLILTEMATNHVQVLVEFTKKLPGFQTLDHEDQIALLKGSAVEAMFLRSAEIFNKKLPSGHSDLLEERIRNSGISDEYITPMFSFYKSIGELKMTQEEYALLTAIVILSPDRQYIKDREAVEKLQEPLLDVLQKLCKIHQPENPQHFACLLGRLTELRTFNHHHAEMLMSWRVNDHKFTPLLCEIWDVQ
DNA dC->dU-editing enzyme APOBEC-3G (Homo sapiens), sequence (Q9HC16 whole entry, looked up): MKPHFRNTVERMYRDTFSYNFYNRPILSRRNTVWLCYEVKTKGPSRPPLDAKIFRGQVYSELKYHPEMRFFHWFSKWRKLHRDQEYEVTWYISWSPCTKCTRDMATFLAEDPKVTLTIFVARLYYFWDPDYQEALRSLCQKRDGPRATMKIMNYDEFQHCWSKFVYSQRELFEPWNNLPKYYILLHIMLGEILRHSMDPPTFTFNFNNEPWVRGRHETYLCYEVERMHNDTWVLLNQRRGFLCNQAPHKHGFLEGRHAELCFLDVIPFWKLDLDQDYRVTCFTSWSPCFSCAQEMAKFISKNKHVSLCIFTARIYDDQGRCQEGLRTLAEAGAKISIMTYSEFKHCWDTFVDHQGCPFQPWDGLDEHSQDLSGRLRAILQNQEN

Regarding `NC(=O)c1cccnc1`, the Potency result in assay [1] is “inactive”.

With `Cc1ccnc2c1NC(=O)c1cccnc1N2C1CC1`, the result in assay [2] and in assay [4] was inactive. Besides, in assay [3], the activation was -5.33%.

For the molecule `NC(N)=NC(N)=NCCc1ccccc1`, the outcome in assay [5] was inactive. Besides, the activation in assay [3] was 10% and -5.38%.

With `N=C(N)c1ccc(OCCCCCOc2ccc(C(=N)N)cc2)cc1`, the outcome in assay [5] and in assay [4] was inactive. The activation in assay [3] is -5.79% and -1.59%.

In the case of `S=P(N1CC1)(N1CC1)N1CC1`, the Potency entry in assay [1] is “inactive”. The outcome in assay [2] and in assay [4] was inactive. Also, the activation in assay [3] is -9.54%.

Turning to `O=c1oc2c(O)c(O)cc3c(=O)oc4c(O)c(O)cc1c4c23`, in assay [6], the molecule was classed as inactive.

Consider `CCOc1cc(N)c(Cl)cc1C(=O)NCC1CN(Cc2ccc(F)cc2)CCO1` (stereo not given), for which, in assay [1], the Potency entry is “inactive”.
